We go through four sequences from article PMC6602471.

Sequence of RUNX1 (Q01196 whole entry): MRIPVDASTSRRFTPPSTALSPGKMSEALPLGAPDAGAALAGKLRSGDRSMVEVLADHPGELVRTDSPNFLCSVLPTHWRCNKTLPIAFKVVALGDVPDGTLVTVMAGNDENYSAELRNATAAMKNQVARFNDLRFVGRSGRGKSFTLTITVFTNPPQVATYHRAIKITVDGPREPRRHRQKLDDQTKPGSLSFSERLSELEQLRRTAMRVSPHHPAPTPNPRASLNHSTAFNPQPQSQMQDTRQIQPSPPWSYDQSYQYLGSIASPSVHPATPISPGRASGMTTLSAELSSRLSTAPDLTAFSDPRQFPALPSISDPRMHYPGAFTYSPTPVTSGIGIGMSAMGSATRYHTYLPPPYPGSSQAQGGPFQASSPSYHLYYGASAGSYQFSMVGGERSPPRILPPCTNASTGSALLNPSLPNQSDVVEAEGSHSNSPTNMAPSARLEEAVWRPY

The experiment addresses RUNX1 (Homo sapiens, UniProt Q01196 1-453). Briefly: custom PBM; custom protein-binding microarray; buffer, salt, pH and temperature not stated; high values mean tight binding. Particulars: dsDNA, one strand shown.
“GCGCACATTTCCCGTAAATCATACACGCACACATACACATACACACATACACATACGCAC”: the binding signal was 11 log fluorescence intensity.

Regarding “CGCGCACCCTGTGGTTGCGCACATACGCACACATACACATACACACATACACATACGCAC”, the binding signal is 11.4 log fluorescence intensity.

On to “GCATACAGCTGACGTCAGCCACATACGCACACATACACATACACACATACACATACGCAC”, for which the binding signal was 11 log fluorescence intensity.

On to “GCGCACATTCCCCGTAAATCATACACGCACACATACACATACACACATACACATACGCAC”, for which the binding signal was 11 log fluorescence intensity.
